# Hits are enriched below; roughly 11% of the tested compounds scored in any of these assays.
# BAZ2B block = qHTS Assay for Inhibitors of BAZ2B; Bromodomain adjacent to zinc finger domain protein 2B (Homo sapiens), Q9UIF8; AlphaScreen BAZ2B-H3K14Ac peptide displacement; Potency, µM (series often up to 114 µM), without a hit: top-dose activity change, negative = inhibition, hits mostly inhibitors; 4.4% of 360,000 active; AID 504333, 2011; note: potency is the fitted concentration of half-maximal effect; % is set by controls: 0 for no effect and ±100 for the full control effect; nearly all actives have a fitted effect of over 60% in size
#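 In this displacement format the biotinylated H3(5-23) peptide acetylated at Lys14 serves as ligand at 50 nM, with BAZ2B at 50 nM in PBS pH 7.4 containing 0.01% Tween-20. Donor and acceptor beads are 10 ug/mL final.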
# JMJD2A Tudor inh = qHTS Assay for Inhibitors of JMJD2A-Tudor Domain | Potency, µM (top dose mostly 114 µM), inactives show at the top dose activity change, negative = inhibition, hits mostly inhibitors | AlphaScreen JMJD2A-Tudor / H3K4me3 peptide binding | 4.4% of 390,000 active; note: potency is the fitted concentration of half-maximal effect; % is set by controls: 0 for no effect and ±100 for the full control effect; nearly all actives have a fitted effect of over 50% in size
# G9a block = qHTS Assay for Inhibitors of Histone Lysine Methyltransferase G9a. AID 504332, 2011. Potency, µM (titrated, usually from 102 µM), without a hit: at the top dose activity, negative = inhibition, usual class: inhibitors. Histone-lysine N-methyltransferase EHMT2 (Homo sapiens), Q96KQ7. G9a H3K9 monomethylation, AlphaScreen, 2 h. 8.8% of 350,000 active; note: potency is the fitted concentration of half-maximal effect; % is set by controls: 0 for no effect and ±100 for the full control effect; nearly all actives have a fitted effect of over 75% in size
#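 Signal arises when biotinylated H3K9 peptide, once monomethylated, bridges streptavidin donor and antibody-captured acceptor beads. Enzyme at 20 nM was preincubated 15 min with test compounds; peptide 500 nM and SAM 20 uM then reacted for 2 h.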
# HP1b binding inh = HTS for Inhibitors of HP1-beta Chromodomain Interactions with Methylated Histone Tails; AlphaScreen HP1-beta / biotin-H3K9me3 peptide binding; Potency, µM (highest dose often 114 µM), for inactives: at the highest dose activity change, negative = inhibition, usual class: inhibitors; 0.56% of 390,000 active; note: potency is the fitted concentration of half-maximal effect; nearly all actives have a fitted effect of over 70% in size
# Target sequence (P83916 whole entry, looked up): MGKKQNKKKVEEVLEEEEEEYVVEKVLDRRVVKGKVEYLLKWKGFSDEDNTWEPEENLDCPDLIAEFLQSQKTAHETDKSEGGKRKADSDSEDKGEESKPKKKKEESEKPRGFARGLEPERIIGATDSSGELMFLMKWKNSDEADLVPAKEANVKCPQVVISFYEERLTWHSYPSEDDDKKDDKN
#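 Compound inhibition of the preformed complex between 50 nM HP1-beta and 50 nM biotinylated H3K9me3 peptide was read by AlphaScreen. Buffer was PBS pH 7.4 with 0.01% Tween-20. Incubations ran 30 min at room temperature, with 10 ug/mL donor/acceptor beads.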
# L3MBTL1 block = qHTS Assay for the Inhibitors of L3MBTL1; Lethal(3)malignant brain tumor-like protein 1 (Homo sapiens), Q9Y468; AlphaScreen L3MBTL1–H3K9me1 peptide binding; Potency, µM (top dose mostly 57.1 µM), for the others: top-dose activity, negative = inhibition, most hits filed as inhibitors; 0.66% of 230,000 active; AID 485360, 2010; note: potency is the fitted concentration of half-maximal effect; % is set by controls: 0 for no effect and ±100 for the full control effect; nearly all actives have a fitted effect of over 60% in size
#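 L3MBTL1 (50 nM) pre-complexed 30 min with biotinylated H3(1-15)K9me1 peptide (75 nM), then compounds added for 30 min at room temperature; AlphaScreen streptavidin donor/nickel chelate acceptor beads (10 ug/mL final) read after 30 min dark incubation.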
# PI5P4Ka inh = qHTS for Inhibitors of phosphatidylinositol 5-phosphate 4-kinase (PI5P4K) | Phosphatidylinositol 5-phosphate 4-kinase type-2 alpha (Homo sapiens), P48426 | PI5P4Kalpha enzyme, ADP-Glo luminescence, 60 min; active compounds read low | max response, % | 1.2% of 330,000 active | AID 652105, 2013; active = max response of -50% or lower; inconclusive = between -30% and -50%; inactive = -30% or higher; note: value at the top dose of about 77 µM; % is set by controls: 0 for no effect and ±100 for the full control effect
# Target sequence (P48426 whole entry, looked up): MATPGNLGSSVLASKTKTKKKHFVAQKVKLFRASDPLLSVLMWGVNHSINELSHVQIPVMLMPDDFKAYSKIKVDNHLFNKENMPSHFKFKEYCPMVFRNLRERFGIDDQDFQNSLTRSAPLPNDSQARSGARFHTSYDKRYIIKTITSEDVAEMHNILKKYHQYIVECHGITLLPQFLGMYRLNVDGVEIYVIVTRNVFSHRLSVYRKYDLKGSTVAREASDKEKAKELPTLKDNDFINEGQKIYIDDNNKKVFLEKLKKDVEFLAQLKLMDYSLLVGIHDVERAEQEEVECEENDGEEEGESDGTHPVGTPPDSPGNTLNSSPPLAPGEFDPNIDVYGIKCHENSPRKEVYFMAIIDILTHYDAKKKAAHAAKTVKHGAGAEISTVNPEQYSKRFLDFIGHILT
#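 Enzyme plus substrate dispensed, test compounds pinned in, then ATP (5 microM final) added. After 60 min at RT, ADP-Glo reagent 1 for 45 min and reagent 2 for 30 min preceded luminescence imaging.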
# An asterisk follows results filed as active; ? = inconclusive; . = not tested or not shown; ! = not confirmed by another sample; [ ] = dose if it differs, or a comment. Unless noted, calls come from the whole dose curve; as a rule, active = well fitted inhibition curve with a large enough effect; inconclusive = small, poorly fitted or top-dose-only effect; inactive = no such curve, though single readings can be large or run the other way.
SMILES,BAZ2B block,JMJD2A Tudor inh,G9a block,HP1b binding inh,L3MBTL1 block,PI5P4Ka inh
Cc1cc(-c2ccc(Br)cc2)n[nH]1,-11%,-1%,-4%,22%,-2%,1
CCOc1ccccc1CN(CCc1ccc2c(c1)OCO2)Cc1cc(OC)c(OC)cc1OC,45µM*,5.6µM*,0.71µM*,?,.,.
Cc1ccc(C)c(Cn2c(O)c(N=NC(=S)Nc3ccccc3F)c3ccccc32)c1,1%,?,?,?,.,-24
Cn1c(=O)c2c(nc(Sc3ccccc3N)n2C)n(C)c1=O,1%,-26%,10µM*,20%,4%,-2
NNc1ccc(Cl)c(C(=O)O)c1,-37%,-1%[11.4 µM],1.3µM*,39%,5%,-14
CC1CCN(CCCN2C(=O)C3C(C(=O)Nc4ccc(Cl)cc4)C4C=CC3(O4)C2C(=O)NC2CCCCC2)CC1 (centres undefined),-3%,-15%,40µM*,-11%,.,4
COc1cc(/C=c2\s/c(=C\C(=O)C(C)(C)C)[nH]c2=O)cc(OC)c1OC,?,-20%,-38%,24%,-6%,8
O=C(c1ccccc1F)N1c2nc(-c3ccco3)nn2C2(CCCCC2)[C@@H]2CCCC[C@@H]21,12%,?,-6%[59 µM],8%,.,.
CCC1=NN2C(=N)/C(=C/c3ccc(OS(=O)(=O)c4ccc(C)cc4)c(OC)c3)C(=O)N=C2S1,-2%,-30%,-6%,-17%,.,-16
CC(C)c1nn2c(=O)cc(COC(=O)c3ccc(NC(=O)c4cccs4)cc3)nc2s1,-1%,3%,2%[12.7 µM],38%,.,.
Nc1ccc(Oc2cc(N)cc(Oc3ccccc3)c2)cc1,50µM*,?,?,?,.,15
CCOC(=O)c1ccc(S(=O)(=O)NNC(=O)c2cccc(N(C)C)c2)cc1,.,-19%,11µM*,10%,-9%,1
COc1cccc(-c2ccc3ncnc(N4CCOCC4)c3c2)c1,.,.,7%[0.501 µM],.,.,.
COc1ccc(C2Nc3ccccc3C(=O)N2Cc2ccccc2)cc1COc1cccc(Cl)c1 (centres undefined),.,-3%,.,.,.,.
COc1cccc(C(=O)Nc2ccc3nc(SCC(=O)N4CCc5ccccc54)sc3c2)c1,-1%,7%,-3%[59 µM],68%,.,.
O=C1CC(c2ccco2)c2ccc3ccccc3c2N1 (centres undefined),50µM*,?,50µM*,-15%,-3%,-19
Oc1c(Br)cc(C2N=C(c3ccccc3Cl)NO2)cc1Br (centres undefined),-27%,40µM*,36%[0.501 µM],?,-2%,?
COc1ccc(-c2nc3sc(CCNC(=O)C(=O)Nc4c(C)cccc4C)c(C)n3n2)cc1,-2%,-11%,-2%[59 µM],44%,.,.
CC(C)CCn1c(=S)[nH]c2ncccc2c1=O,5%,?,12%,41%,1%,0
Cc1cccc(N2CCN(C(=O)CN3C(=O)COc4ccc(S(=O)(=O)N5CCC(C)CC5)cc43)CC2)c1C,-17%,-29%,10%[59 µM],14%,.,.
O=C(CN1CCN(S(=O)(=O)c2ccc3ccccc3c2)CC1)Nc1ccc(N2CCOCC2)cc1,-38%,-44%,40µM*,-9%,-4%,-11
O=C(COC(=O)[C@@H]1CCCN1S(=O)(=O)c1ccccc1F)c1ccccc1,-7%,2%,0%,49%,8%,0
CCC1(C)Cc2c(sc3nn[nH]c(=O)c23)CO1 (centres undefined),-3%,-11%,40µM*,-19%,.,.
Cc1cc(C)n2nc(SCc3cc(=O)oc4cc(O)ccc34)nc2n1,50µM*,.,?,.,.,.
CC(C)(CO)[C@H](O)C(=O)NCCC(=O)O,.,.,20%[21.5 µM],.,.,.
SMILES,BAZ2B block,JMJD2A Tudor inh,G9a block,HP1b binding inh,L3MBTL1 block,PI5P4Ka inh
Cc1nc(-n2nc(C)c(Cc3ccccc3Cl)c2C)sc1C(=O)Nc1ccccc1F,2%,4%,-13%[59 µM],45%,.,.
CC(C)(C)C(=O)[C@H]1[C@H](c2ccccc2)[C@@]2(N=C(c3ccccc3)OC2=O)C2c3ccccc3C=NN21 (some centres undefined),-3%[57.1 µM],?,79µM*,-5%,-3%,1
CCC(CC)C(=O)N1CCc2cc(OC)c(OC)cc2C1COc1ccccc1OC (centres undefined),-10%,-21%,-2%[59 µM],11%,.,.
N#CCSc1nc2ccccc2c(=O)n1CCCC(=O)NCc1ccco1,-15%,-16%,-2%[59 µM],16%,.,4
CCc1cc(C(=O)NNC(=O)CCN2CCN(c3ccccc3)CC2)sc1C,?,-27%,40µM*,14%,.,3
Cc1ccc([N+](=O)[O-])cc1NC(=S)NC(=O)C(C)(C)C,?,-24%,-50%,-10%,-7%,.
S=c1[nH]nc(CCc2ccccc2)n1-c1ccccc1,2%,11µM*,1.4µM*,6%,1%,-9
Cc1ccc(-c2ccc(/C=N\NC(=O)c3cc4c(ccc5ccccc54)o3)o2)cc1[N+](=O)[O-],2%,-32%,.,14%,8%,?
COc1ccccc1C(=O)NC(=S)Nc1ccc(N2CCOCC2)c(Cl)c1,-33%,-36%,8.9µM*,-11%,.,-3
COc1cc(C(=O)NC(=S)Nc2ccc(NC(=O)c3ccco3)cc2)cc(OC)c1OC,-6%,-10%,-44%,7%,5%,1
CCC(CC)c1nnc(NC(=O)c2c(-c3ccccc3)noc2C)s1,-2%,-17%,40µM*,14%,6%,3
Cc1ccc(C(=O)/C=C/NNC(=O)c2ccccc2O)cc1,50µM*,?,10%[59 µM],18%,-6%,-10
Cn1c(SCC(N)=O)nnc1-c1ccc(S(=O)(=O)N2CCCC2)cc1,-3%,-4%,4%,14%,.,16
Cc1ccc(/C([O-])=C(/C(=S)Nc2ccc(SC(F)F)cc2)[n+]2ccccc2)cc1[N+](=O)[O-],?,?,22µM*,-21%,-20%,-3
COc1cccc(C2=CC(c3ccc(OC)c(OC)c3OC)n3ncnc3N2)c1 (centres undefined),50µM*,-33%,?,25%,.,.
COCCn1c(SCCN2CCOCC2)nc2c1c(=O)[nH]c(=O)n2C,8%,-22%,11µM*,-16%,.,-15
CSc1ccc(CN(C)C(=O)c2cc(Cl)c3c(c2)OCCO3)cc1,?,-17%,56µM*,13%,.,-2
CCNc1ncc2ncc(=O)n(CCOC)c2n1,.,.,-10%[0.501 µM],.,.,.
O=C(NC(=S)N1CCOCC1)C12CC3CCC(CC(C3)C1)C2,0%,-10%,3%[59 µM],28%,4%,0
Cc1[nH]c2ccccc2c1CCCO,-23%,-20%,5%,0%,-8%,2

# Assay outcomes from PubChem BioAssay.
